Molecules are shown by their SMILES. Several values for one entry are separate records, joined by “and”; a condition that tells them apart may be missing. Equal entries are not always repeated. Inconclusive results are not listed. Values without a mark were called inactive. Activity calls are given as the source filed them. Calls follow the shape of the dose curve; as a rule, active = well fitted activation curve with a large enough effect; inconclusive = small, poorly fitted or top-dose-only effect; inactive = flat fitted curve, though single readings scatter.
Potency is read from the fitted curve at half-maximal effect.

The experiment in a line: qHTS assay for environmental chemicals that activate the Aryl hydrocarbon Receptor (AhR) signaling pathway (AID 651777). Also: nearly all actives have a fitted effect of over 15% in size. As to activation: % of control where 0% means no effect. As to conditions: 1A2-DRE human hepatoma cells, luciferase, 24 h; activation: hits give high values. Put shortly: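 Luminescence read-out: One-Glo added for 30 min at RT after 24 hr compound treatment (37 C, 5% CO2) of human hepatoma cells expressing a DRE/CYP1A2 promoter–luciferase reporter; increased signal indicates AhR activation.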
A general note: In qHTS, concentration-response curves come from the screen itself.
Turning to `CCOc1ccc(NC(C)=O)cc1`, the activation is 1.23% and 0.542%.
On to `COc1ccc(C(Cl)=C(c2ccc(OC)cc2)c2ccc(OC)cc2)cc1`, for which the activation was -0.915%.
The same measure, in the same setting: the value for `C/C=C/c1ccc(O)c(OC)c1` was 3.77% and 1.82%.
For the compound `CCCN(CCC)S(=O)(=O)c1ccc(C(=O)O)cc1`, the activation is -1.19% and -0.648%.
Same read-out and setting: the value for `CCCCOC(=O)CC(CC(=O)OCCCC)(OC(C)=O)C(=O)OCCCC` was 0.777%; that for `C#C[C@]1(O)CC[C@H]2[C@@H]3CCC4=Cc5oncc5C[C@]4(C)[C@H]3CC[C@@]21C` was 0.604%.
Turning to `CCCCCCCCCCCCCC(=O)OC(C)C`, the activation was -0.593%.
Still for that read-out and setting: the same measure for `CCOc1ccccc1C(N)=O`: 0.471%; for `CCCCCCCCOc1ccc(C(=O)c2ccccc2)c(O)c1`: -9.5%.
Same read-out and setting: the same measure for `COc1cc([C@H]2Oc3cc([C@H]4Oc5cc(O)cc(O)c5C(=O)[C@@H]4O)ccc3O[C@@H]2CO)ccc1O`: 0.406%.
Turning to `Oc1ccc(Cl)cc1Cc1cc(Cl)ccc1O`, the activation was -1.39% and 3.39%.
On the same count and under the same terms, the same measure for `O=C(O)c1ccc(S(=O)(=O)N(Cl)Cl)cc1`: 0.0057%; for `CC(C)(C)CC(C)(C)c1ccc(O)c(-n2nc3ccccc3n2)c1`: 5.11%.
The same measure, in the same setting: the value for `CCCCC(CC)COC(=O)c1ccc(N(C)C)cc1` (centres undefined) was 8.87% and 0.16%; that for `C=C[C@H]1CN2CC[C@H]1C[C@@H]2[C@@H](O)c1ccnc2ccc(OC)cc12` was 4.17%.
As for `NCCNc1cccc2ccccc12`, the Potency was 39.8 µM (active).
`CC1(C)OC[C@@H]2O[C@@]3(C(=O)O)OC(C)(C)O[C@H]3[C@@H]2O1`: the activation is 1.2%.
The same measure, in the same setting: the same measure for `NC(=O)c1ccccc1O`: 2.51%.
Still for that read-out and setting: the same measure for `COc1ccc(C(=O)c2ccccc2)c(O)c1`: 8.63% and 11.4%; for `CCCCCCCCCCCCCCCC(=O)O`: 0.499%.
On the same count and under the same terms, the value for `CCCCCCCCCCCCCCCCO` was 1.7%.
For the compound `C=C[C@@]1(C)CC(=O)[C@]2(O)[C@@]3(C)[C@@H](O)CCC(C)(C)[C@@H]3[C@H](O)[C@H](OC(C)=O)[C@@]2(C)O1`, the Potency is 17.8 µM (active).
For `CCCCCCCC/C=C\CCCCCCCCN`, the activation is -0.319%.
For the compound `Oc1c(Cl)cc(Cl)c(Cl)c1Cc1c(O)c(Cl)cc(Cl)c1Cl`, the activation is 3.13% and 3.58%.

The values are drawn from PubChem BioAssay (NCATS).
